Several values for one entry are separate records, joined by “and”; a condition that tells them apart may be missing. Equal entries are not always repeated. Among all 5,500 compounds or so, about 2,000 (36%) were called active. Roughly 18% stayed inconclusive and do not appear here. No stated cut-off is given here; in the data, active means normalized growth mostly below about 0.91 (no sharp cut-off); inconclusive means no clear call, values can overlap the other calls; inactive means mostly above about 0.92. The list shows a part of the results.
Assay: chemical genetic growth profiling, strain panel (AID 1159580);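 further: tested at 20 µM; growth read once vehicle control cultures reached saturation at 30 °C; 1 = growth at the plate median or of vehicle wells; lower values mean less growth of the strain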
Conditions: S. cerevisiae deletion strains, growth OD

Measured: normalized growth

NCCc1ccc(O)cc1
inactive: locus YAL021C, strain ccr4, active compounds read low 0.995 | locus YAL026C, strain drs2, active compounds read low 0.963 | locus YAL030W, strain snc1, active compounds read low 0.989 | locus YAL040C, strain CLN3, active compounds read low 0.988 | locus YBL061C, strain skt5, active compounds read low 0.975 | locus YBR009C, strain hhf1, active compounds read low 0.985 | locus YBR021W, strain FUR4, active compounds read low 0.97 | locus YBR023C, strain chs3, active compounds read low 0.98 | locus YBR171W, strain sec66, active compounds read low 0.957 | locus YBR229C, strain ROT2, active compounds read low 0.999 | locus YBR231C, strain swc5, active compounds read low 0.961 | locus YBR279W, strain paf1, active compounds read low 0.983 | locus YCL011C, strain gbp2, active compounds read low 0.997 | locus YCL016C, strain dcc1, active compounds read low 1.01 | locus YCL029C, strain bik1, active compounds read low 1.01 | locus YCL061C, strain MRC1 (second series), active compounds read low 1.01 | locus YCL069W, strain vba3, active compounds read low 0.99 | locus YCR088W, strain abp1, active compounds read low 0.972 | locus YDL005C, strain med2, active compounds read low 0.972 | locus YDL035C, strain GPR1, active compounds read low 1.01 | locus YDL040C, strain nat1, active compounds read low 0.984 | locus YDL074C, strain BRE1, active compounds read low 0.99 | locus YDL101C, strain DUN1, active compounds read low 1 | locus YDL185W, strain tfp1, active compounds read low 1 | locus YDL192W, strain arf1, active compounds read low 1 | locus YDR001C, strain nth1, active compounds read low 0.975 | locus YDR069C, strain doa4, active compounds read low 0.945 | locus YDR101C, strain arx1, active compounds read low 0.991 | locus YDR137W, strain rgp1, active compounds read low 0.981 | locus YDR150W, strain NUM1, active compounds read low 1.01 | locus YDR159W, strain sac3, active compounds read low 0.905 | locus YDR162C, strain NBP2, active compounds read low 1.01 | locus YDR195W, strain ref2 0.928 | locus YDR297W, strain sur2, active compounds read low 0.978 | locus YDR318W, strain mcm21, active compounds read low 0.997 | locus YDR334W, strain swr1, active compounds read low 0.967 | locus YDR335W, strain msn5, active compounds read low 0.983 | locus YDR363W, strain ESC2, active compounds read low 1.01 | locus YDR388W, active compounds read low 1 | locus YDR392W, strain spt3, active compounds read low 0.935 | locus YDR502C, strain sam2, active compounds read low 0.989 | locus YEL003W, strain gim4, active compounds read low 0.969 | locus YEL037C, strain rad23, active compounds read low 0.977 | locus YEL061C, strain CIN8 (second series), active compounds read low 0.975 | locus YEL061C, strain CIN8, active compounds read low 1 | locus YER002W, strain NOP16, active compounds read low 0.994 | locus YER015W, strain faa2, active compounds read low 0.994 | locus YER016W, strain bim1, active compounds read low 0.985 | locus YER110C, active compounds read low 0.993 | locus YER111C, strain swi4, active compounds read low 0.981 | locus YER155C, strain BEM2 (second series), active compounds read low 0.951 | locus YER155C, strain BEM2, active compounds read low 1.01 | locus YER167W, strain BCK2, active compounds read low 1 | locus YFR010W, strain ubp6, active compounds read low 0.957 | locus YGL078C, strain dbp3, active compounds read low 0.994 | locus YGL086W, strain mad1, active compounds read low 0.966 | locus YGL167C, strain pmr1, active compounds read low 0.972 | locus YGL173C, strain kem1, active compounds read low 0.964 | locus YGL227W, strain vid30, active compounds read low 0.978 | locus YGL240W, strain doc1, active compounds read low 0.96 | locus YGL248W, strain PDE1, active compounds read low 1.01 | locus YGL253W, strain hxk2, active compounds read low 0.972 | locus YGR078C, strain PAC10, active compounds read low 1.01 | locus YGR135W, strain pre9, active compounds read low 0.997 | locus YGR229C, strain SMI1, active compounds read low 1.01 | locus YGR252W, strain gcn5, active compounds read low 1.01 | locus YHR013C, strain ard1, active compounds read low 0.97 | locus YHR027C, strain rpn1, active compounds read low 0.99 | locus YHR030C, strain SLT2, active compounds read low 1 and 0.976 | locus YHR079C, strain IRE1 (second series), active compounds read low 0.994 | locus YHR079C, strain IRE1, active compounds read low 0.976 | locus YHR094C, strain hxt1, active compounds read low 1.01 | locus YHR129C, strain ARP1, active compounds read low 1.01 | locus YHR142W, strain chs7, active compounds read low 0.982 | locus YHR200W, strain rpn10, active compounds read low 1.03 | locus YIL066C, strain RNR3, active compounds read low 1.01 | locus YIL073C, strain SPO22, active compounds read low 0.985 | locus YIL125W, strain kgd1, active compounds read low 0.985 | locus YIR030C, strain dcg1, active compounds read low 0.996 | locus YJL092W, strain hpr5, active compounds read low 0.973 | locus YJL095W, strain BCK1 (second series), active compounds read low 0.978 | locus YJL095W, strain BCK1, active compounds read low 1.01 and 0.995 | locus YJL115W, strain asf1, active compounds read low 0.963 | locus YJL129C, strain trk1, active compounds read low 0.967 | locus YJL134W, strain LCB3, active compounds read low 1.01 | locus YJL154C, strain vps35, active compounds read low 0.975 | locus YJL164C, strain tpk1, active compounds read low 0.998 | locus YJL166W, strain qcr8, active compounds read low 0.986 | locus YJL168C, strain set2, active compounds read low 1 | locus YJL187C, strain SWE1 (second series), active compounds read low 1.01 | locus YJL187C, strain SWE1, active compounds read low 0.984 | locus YJR043C, strain POL32, active compounds read low 1.02 | locus YJR066W, strain TOR1, active compounds read low 0.932

— PubChem BioAssay AID1159580 (chemical genetic matrix, 2015)
